HT1080 IDH1KD tx: toxicity to HT-1080 IDH1 knockdown cells (counter line); HT-1080 IDH1 knockdown viability, ATP luminescence, 48 h; Potency, µM (doses to about 46.1 µM), most hits filed as cytotoxic; 2% of 360,000 active
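After a 2 h attachment period, IDH1KD HT-1080 cells took pin-transferred compound for 48 h at 37 °C; ATP-based luminescence after 10 min room-temperature reagent incubation reported viability.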
HT1080NT lethal: kills 2HG-producing HT-1080-NT fibrosarcoma cells. HT-1080-NT fibrosarcoma viability, CellTiter-Glo ATP luminescence, 48 h. Potency, µM (doses to about 46.1 µM), usual class: cytotoxic. 1.6% of 360,000 active. AID 686970;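 note: NT is the 2HG producing partner of a matched IDH1 knockdown line; nearly all actives have a fitted effect of over 55% in size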
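750 cells/well, RPMI + 5% FBS; 2 h settle, compound pin-transfer, 48 h at 37 degrees C. CellTiter-Glo 10 min RT, luminescence. Normalized to DMSO and media-only wells.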
IL-1B inflam inh: inflammasome signaling inhibition, IL-1 beta readout. THP-1 LPS/ATP IL-1B secretion, AlphaLISA, 16 h; hits give low values. activity change, % at 57.5 µM. 4.7% of 360,000 active. AID 743279; in the data active = activity change below about -50%; inconclusive = mostly about -30% to -49%
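Secreted IL-1B measured by AlphaLISA bead assay after 16 h compound exposure of THP-1 cells; compounds (final up to 57.5 uM) added 1 h before LPS (250 ng/mL) and ATP (1.25 mM) stimulation; lower signal means less secretion.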
KB-V1 cytotox: kills drug-selected multidrug resistant KB-V1 cells; KB-V1 MDR cells viability, CellTiter-Glo, 72 h; Potency, µM (top dose mostly 46.1 µM), hits mostly cytotoxic; 3.4% of 400,000 active; AID 1347076; note: nearly all actives have a fitted effect of over 60% in size
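Drug-selected KB-V1 cells, grown in DMEM lacking phenol red with 10% FBS, receive compound titrations; after three days at 37 degrees C, surviving cell ATP is quantified by CellTiter-Glo luminescence and responses normalized and curve-fitted.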
KB-3-1 cytotox: kills parental KB-3-1 adenocarcinoma cells; Potency, µM (highest dose often 46.1 µM), usual class: cytotoxic; AID 1347075; 1.4% of 400,000 active; KB-3-1 viability, CellTiter-Glo ATP luminescence, 72 h; note: nearly all actives have a fitted effect of over 60% in size
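Parental KB-3-1 viability, qHTS format: 72 h compound exposure, 37 °C; CellTiter-Glo; media-only wells and DMSO plates as controls; concentration-effect fits on corrected data.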
Numbers stand for hits; i = inactive; ? = inconclusive; nt = no result given; ! = not confirmed by another sample; [ ] = remark or other dose. Compounds with a hit are over-represented: about 8.8% of the library has one in this group of screens. Unless noted, calls come from the whole dose curve; as a rule, active = well fitted curve in the direction sought with a large enough effect; inconclusive = small, poorly fitted or top-dose-only effect, or another doubt; inactive = no such curve, though single readings can be large; an effect the other way counts as inactive or inconclusive.

SMILES | HT1080 IDH1KD tx | HT1080NT lethal | IL-1B inflam inh | KB-V1 cytotox | KB-3-1 cytotox
N#Cc1ccccc1COc1cccc2c1CCCC2O (stereo unspecified) | i | i | i | i | i
Cc1cc2nc(/C(C#N)=C/c3ccncc3)[nH]c2cc1C | 23.1µM | ? | i | i | i
COc1ccc(N(CC(=O)NCC2CCCO2)S(=O)(=O)c2ccc(C)cc2)cc1OC (stereo unspecified) | i | i | i | 20.6µM | i
CC(=O)NC(CCc1ccc(Cl)c(Cl)c1)c1cccc(O)c(=O)c1 (stereo unspecified) | ? | ? | i | 8.2µM | ?
CCOC(=O)c1c(C)[nH]c(C)c1S(=O)(=O)N1CCCC(C(=O)Nc2ccc(C)c(N(C)C)c2)C1 (stereo unspecified) | nt | nt | nt | i | i
Cn1c(=O)n(C)c2cc([N+](=O)[O-])c(N3CCN(CCO)CC3)cc21 | i | i | i | i | i
COc1ccc(CCN(C)Cc2ccc(C(=O)Nc3ccccc3)cc2)cc1OC | i | i | ? | i | i
CCCCn1c(SCC#N)nc2ccccc2c1=O | nt | nt | nt | i | i
C[C@@H]1CN([C@H](C)CO)C(=O)c2cccc(NC(=O)Nc3ccc(F)cc3)c2O[C@H]1CN(C)C(=O)Nc1ccc(C(F)(F)F)cc1 | ? | ? | -70.2 | ? | ?
CCOCCCNc1ncnc2onc(C)c12 | nt | nt | nt | i | i
COc1ccc2c(CC(=O)N(C)CC3COc4ccccc4O3)coc2c1 (stereo unspecified) | i | i | i | 18.4µM | i
CCCOc1ccc(C(=O)Nc2cc3c(cc2N2CCCCC2)n(C)c(=O)n3C)cc1 | nt | nt | nt | i | i
CCN(C(=O)CSc1cc(C)c2ccccc2n1)c1c(N)n(Cc2ccccc2)c(=O)[nH]c1=O | i | i | i | i | i
C=CCCC(=O)Nc1nc(C)c(-c2csc(Nc3cc(OC)ccc3OC)n2)s1 | 7.31µM | 7.31µM | i | i | ?
CC1(Cc2ccccc2OC(F)(F)F)C(=O)Nc2ccc(-c3ccsc3)cc21 (stereo unspecified) | i | ? | i | i | i
CC1(c2nnc(-c3cccc(Cl)c3)o2)CC(c2ccccc2F)=NO1 (stereo unspecified) | i | i | i | i | i
O=C(Cn1c(=O)c2cccn2c2ccccc21)NCc1ccccc1F | nt | nt | nt | i | i
CC1Cc2ccccc2N1C(=O)c1ccc2snnc2c1 (stereo unspecified) | i | i | -87 | i | i
Cc1ccc(N2C(=O)[C@@H]3C(C(=O)CCN4C(=O)c5ccccc5C4=O)=NN[C@@H]3C2=O)cc1 | i | i | i | i | i
COc1ccc(N2CCN(C(=O)c3ccc4c(c3)OCO4)CC2)cc1 | i | i | i | 21µM | i
O=C(NCCn1cc(SCc2ccc(F)cc2)c2ccccc21)c1c(F)cccc1F | i | ? | -60.9 | 18.4µM! | ?
Cc1ccc(Cl)cc1N1CCN(S(=O)(=O)c2ccc3c(c2)CCCN3C(=O)C2CCC2)CC1 | nt | nt | nt | i | i
CCOc1ncccc1C(=O)OCC(=O)c1ccc(F)cc1 | i | i | i | i | i
COc1ccc(NC(=O)Nc2cc(C)ccc2F)cc1OC | ? | ? | -51 | i | i
COCCn1c(SCC(=O)N2CCCCC2)nc2ccccc2c1=O | i | i | i | 4.1µM | i
SMILES | HT1080 IDH1KD tx | HT1080NT lethal | IL-1B inflam inh | KB-V1 cytotox | KB-3-1 cytotox
N/C(=N\N=Cc1ccc2c(c1)OCO2)NN=Cc1ccc2c(c1)OCO2 | ? | i | -99 | ? | ?
COc1ccc(NCc2nc3ccccc3n2CCOc2ccccc2)cc1 | i | i | -114.3 | 2.31µM | ?
Cc1ccc(C(=O)N(c2ccc(C)cc2)S(=O)(=O)c2ccc(Cl)cc2)cc1 | nt | nt | nt | ? | i
O=C(NCc1ccccc1)C(c1ccc(-c2ccccc2)cc1)N1CCN(CCN2CCOCC2)CC1 (stereo unspecified) | ? | ? | i | i | i
Cc1nnc(SC(C)C(=O)Nc2ccc(S(=O)(=O)N3CCCCCC3)cc2)s1 (stereo unspecified) | i | i | i | 16.4µM | i
CCCc1cc(N2CCCC(C(=O)NCc3ccc4c(c3)OCO4)C2)n2ncnc2n1 (stereo unspecified) | i | i[9.24 µM] | i | i | i
COc1cc(OC)cc(C(=O)NCC(=O)N2CC=C(c3ccccc3)CC2)c1 | 13µM | 16.4µM | i | 7.31µM | 5.8µM
CCOC(=O)C1=C(C)NC(C)=C(C(=O)OCC)C1C(=O)OCC(=O)N1CCOCC1 | i | i | i | i | i
CC1=C(C(N)=O)C(c2ccc(C)cc2)n2nc(SCc3ccccc3F)nc2N1 (stereo unspecified) | nt | nt | nt | ? | i
CCOC(=O)CC1(CCc2ccccc2)Oc2ccccc2O1 | i | i | i | i | i
CN(C1=C(N2CCCCC2)C(=O)c2ccccc2C1=O)c1ccccc1 | ? | ? | -82 | i | i
COc1ccc(CCC(=O)Nc2nnc(C(F)(F)F)s2)cc1 | i | i | i | ? | i
Clc1ccc2c(c1)-c1nnc(Br)n1-c1ccccc1S2 | i | i | -55.1 | i | i
O=C(Nc1ccc(OC(F)F)c(Cl)c1)C(c1ccccc1)c1ccccc1 | 16.4µM | ? | -62.0 | ? | ?
O=c1[nH]c2cc3c(cc2cc1CN(Cc1ccccc1)Cc1nnnn1Cc1ccco1)OCCO3 | ? | i | -59.2 | 23.1µM | i
S=C1SCN(CCc2ccccc2)CN1CCc1ccccc1 | i | i | i | i | ?
O=C(NC(c1ccc(Cl)cc1)c1ccsc1)C1CCN(Cc2ccc(Oc3ccccc3)cc2)CC1 (stereo unspecified) | 12µM | 15µM | -63 | i | i
Cc1cc(C)c2nc(-c3ccncc3)cc(C(=O)N3CCN(Cc4ccccc4Cl)CC3)c2c1 | ? | ? | -74.8 | ? | ?
COc1ccc(NC(=O)CSCC(=O)N2CCN(C(=O)c3ccco3)CC2)cc1 | i | i[9.24 µM] | i | ? | i
CCSC1=NCCN1C(=O)c1ccc(S(=O)(=O)N(C)C)cc1 | i | i | i | i | i
Cc1cc2nc(-c3ccc(SCc4ccc(C(=O)O)cc4)nc3)[nH]c2cc1C | ? | ? | i | i | ?
COc1ccc2nc3n(c(=O)c2c1)-c1cc2ccccc2cc1C(=O)NC3Cc1ccc(O)cc1 (stereo unspecified) | 3.3µM | 6.5µM | i | i | i
Cc1oc(-c2ccc(Cl)cc2)nc1CS(=O)CC(=O)NC1CCCC1 (stereo unspecified) | i | i | i | i | i
Cc1c(C)n2c(SCC(=O)N3CCCCC3)nnc2[nH]c1=O | i | i | i | i | i
CCOc1ccc(/C=N/NC(=O)c2c(C)n(C)c3ccc(OC)cc23)cc1 | ? | ? | i | 13µM | 8.2µM
SMILES | HT1080 IDH1KD tx | HT1080NT lethal | IL-1B inflam inh | KB-V1 cytotox | KB-3-1 cytotox
COc1ccc(C(=O)Nc2ccc(Cl)cc2C(=O)NCc2ccco2)cc1OC | i | i | -58 | ? | i
NS(=O)(=O)c1ccc(Nc2nc(-c3ccc(O)cc3O)cs2)cc1 | i | i | -57 | i | i
CS(=O)(=O)N1N=C(c2ccccc2)CC1c1ccc2nccnc2c1 (stereo unspecified) | i | i | i | 20.6µM | i
Cc1cc(C=O)c(C)n1-c1ccc(N2CCOCC2)c([N+](=O)[O-])c1 | i | i | i | i | i
Cc1ccc(C(=O)NNC2=Nc3cccc4cccc2c34)cc1 | i | i | i | 9.2µM | ?
COc1cccc(COc2ccccc2C2Nc3ccc(Br)cc3C(=O)N2NC(=O)c2ccncc2)c1 (stereo unspecified) | i | i | ? | 8.2µM | ?
O=C(O)c1cccc(NC(=O)C23CC4CC(C2)CC(n2cnc(Cl)n2)(C4)C3)c1 | i | i | i | ? | i
O=C1ON=C(c2ccccc2)/C1=C/c1ccccc1 | i | i | -75.5 | i | i
Cc1cccc(Cc2c(C)nc3nc(SCC(=O)NCc4ccco4)nn3c2C)c1 | i | i | i | ? | ?
CN(CCc1ccccc1)C(=O)c1ccc(NC(=O)Cc2ccc(NC(=O)C3CCN(C(=O)C4CCCC4)CC3)cc2)cc1 | ? | i | ? | i | ?

Bioassay records as filed in PubChem BioAssay.
